Rows were chosen to be rich in hits. Some 17% of all compounds tested hit in one or more screens of this group.
TDP1 cell CPT = qHTS for Inhibitors of human tyrosyl-DNA phosphodiesterase 1 (TDP1): qHTS in cells in presence of CPT; chicken DT40 Tdp1-/-;hTDP1 cells + 20 nM CPT, ATP luminescence, 48 h; Potency, µM (series often up to 46.2 µM), for the others: top-dose activity change, negative = growth inhibition, actives largely listed as inhibitors; 12% of 420,000 active; AID 686979, 2013; also: % is scaled to controls: 0 for no effect and ±100 for the full control effect; nearly all actives have a fitted effect of over 55% in size
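Cell growth measured by CellTiter-Glo luminescence after a minimum 48 h, 37 C compound exposure with 20 nM CPT in Tdp1-knockout DT40 cells stably expressing hTDP1, seeded 400/well; qHTS titration format.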
ClpP mod = qHTS Assay for Activators of ClpP; ATP-dependent Clp protease proteolytic subunit (Bacillus subtilis (strain 168)), P80244; purified B. subtilis ClpP, FRET peptide cleavage, 20 min; Potency, µM (doses to about 57.5 µM), inactives show top-dose activity change, negative = active; 1.9% of 340,000 active; AID 651965, 2013; active = well fitted falling curve with a large enough effect; inconclusive = small, poorly fitted or top-dose-only effect; inactive = no such curve, though single readings can be large or run the other way; also: the source files actives as falling curves though it sought activators and does not explain the sign; nearly all actives have a fitted effect of over 65% in size
Target sequence (P80244 whole entry, looked up): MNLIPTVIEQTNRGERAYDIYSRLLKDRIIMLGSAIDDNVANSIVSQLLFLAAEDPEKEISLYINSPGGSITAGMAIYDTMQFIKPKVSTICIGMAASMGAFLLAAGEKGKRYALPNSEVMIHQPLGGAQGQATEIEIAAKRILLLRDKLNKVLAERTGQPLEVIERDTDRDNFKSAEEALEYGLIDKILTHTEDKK
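FRET quenching reversal measured ClpP activation: 10 microg/mL B. subtilis ClpP at pH 8 with the FRET-FV decapeptide, read at 430 nm after 320 nm excitation. The 20-min minus 0-min signal was scaled between DMSO/no-enzyme wells and ADEP (5.8 microM final).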
DT40 TDP1 no CPT = qHTS for Inhibitors of human tyrosyl-DNA phosphodiesterase 1 (TDP1): qHTS in cells in absence of CPT; DT40 Tdp1-/- hTDP1 cells, no CPT, ATP luminescence, 48 h; Potency, µM (top dose mostly 46.2 µM), inactives show at the top dose activity change, negative = growth inhibition, most hits filed as inhibitors; 15% of 420,000 active; AID 686978, 2013; also: % is scaled to controls: 0 for no effect and ±100 for the full control effect; nearly all actives have a fitted effect of over 55% in size
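Readout: luminescence from CellTiter-Glo after 30 min in the dark at RT. Cells: DT40 Tdp1-/- with stable hTDP1, 400/well. Exposure: compounds alone, ≥48 hr, 37 °C.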
TDP1 block = qHTS Assay for Inhibitors of Tyrosyl-DNA Phosphodiesterase (TDP1); Tyrosyl-DNA phosphodiesterase 1 (Homo sapiens), Q9NUW8; recombinant TDP1, AlphaScreen DNA substrate cleavage; Potency, µM (titrated, usually from 130 µM), inactives show at the top dose activity change, negative = inhibition, actives largely listed as inhibitors; 0.28% of 350,000 active; AID 485290, 2010; also: % is scaled to controls: 0 for no effect and ±100 for the full control effect; nearly all actives have a fitted effect of over 40% in size
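Tdp1 1 nM final; 15 min RT w/ cpd; substrate 15 nM, 5 min; beads 10 ug/ml, 10 min; AlphaScreen read. Neg ctrl: no enzyme.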
Active calls of the source: *; ? = inconclusive; . = no result shown; [ ] = remark or other dose. Unless noted, calls follow the shape of the dose curve; as a rule, active = well fitted curve in the direction sought with a large enough effect; inconclusive = small, poorly fitted or top-dose-only effect, or another doubt; inactive = no such curve, though single readings can be large; an effect the other way counts as inactive or inconclusive. Potency is read from the fitted curve at half-maximal effect.

SMILES | TDP1 cell CPT | ClpP mod | DT40 TDP1 no CPT | TDP1 block
Cc1ccc(S(=O)(=O)N2CCN(Cc3nc4ccccc4n3C)CC2)cc1 | -5% | -4% | -18% | 4%
CN(Cc1ccccc1)c1nc2nonc2nc1N1CCCC(CN2CCCC2=O)C1 (stereo not given) | ? | -3% | ? | 2%
COc1ccc(/C=N/Nc2cc(C)nc(-n3nc(C)cc3C)n2)c(OC)c1 | 1.5µM* | -27% | 1.6µM* | 11%
CCCOC(=O)C(C)n1nnc2sc(-c3ccccc3)cc2c1=O (stereo not given) | ? | 5% | ? | 7%
COc1ccccc1C(=O)NCCC(=O)N1CCN(c2ccccc2Cl)CC1 | ? | -3% | ? | .
N#C/C(=C(/O)CSc1ncn[nH]1)c1nc2ccccc2[nH]1 | -17% | -3% | -12% | 10%
Cc1ccc(NC(=O)c2ccc(OC(=O)COc3ccc(Cl)cc3C)cc2)cc1 | 3% | -5% | 11% | 5%
O=C(C(=O)N1CCC(Cc2ccccc2)CC1)c1cccc(Br)c1 | ? | 1% | ? | .
CCC(=O)N1CCCC1(C)C(=O)Nc1ccc2nc(C)ccc2c1 (stereo not given) | -17% | 4% | 7% | .
COc1ccc(C(=O)NCC(c2cccnc2)N2CCN(c3ccc(F)cc3)CC2)cc1OC (stereo not given) | ? | -1% | ? | -3%
Cc1cc(-c2ccccc2)nc2cc(C(=O)NCc3ccco3)nn12 | ? | -24% | ? | -6%
COC(=O)c1sc(NC(=O)CN2CCN(c3cccc(Cl)c3)CC2)c(C(=O)OC)c1C | 29µM* | -6% | 33µM* | .
CCOC(=O)c1cnc2ccc(C(=O)OC)cc2c1Nc1ccccc1CC | 16µM* | -2% | 12µM* | .
Cc1nc(N2CCN(c3ccccn3)CC2)c2c(C)c(C(=O)N3CCN(c4cccc(Cl)c4)CC3)sc2n1 | 15µM* | . | 21µM* | 9%
Cc1ccc(NC(=O)C2CCN(S(=O)(=O)c3cc([N+](=O)[O-])ccc3Cl)CC2)nc1 | 16µM* | -3% | 15µM* | -7%
COc1ccccc1-c1cc(NC=O)c2ncc(-c3cccc(C(=O)N(C)C)c3)n2c1 | ? | -19% | ? | .
NC(=O)c1ccsc1NC(=O)COC(=O)c1ccc([N+](=O)[O-])o1 | ? | 0% | -9% | -11%
CCCn1nc(C(=O)OCC(=O)Nc2ccc(C)cc2)c2ccccc2c1=O | -9% | . | -8% | 0%
O=C(NCCc1csc(-c2cccnc2)n1)c1ccc(Br)o1 | ? | -12% | 18µM* | 3%
CCn1c(N2CCN(C(=O)c3ccco3)CC2)nc2ccccc21 | 1% | . | -3% | 2%
Cc1sc2nc(CSc3nnnn3-c3ccc(Cl)cc3)[nH]c(=O)c2c1C | ? | -8% | 16µM* | 3%
COc1cccc(C2=CC(c3cccs3)n3nnnc3N2)c1 (stereo not given) | 2.3µM* | -4% | 3.3µM* | 3%
CCCCOc1ccc(C(=O)CCN2CCCCC2)cc1 | 8.2µM* | 2% | 6.5µM* | 5%
CCCN(CCC)C(=O)c1cc2c(=O)n3cccc(C)c3nc2n1C | 16µM* | 5% | 23µM* | 0%
O=C(OCCN1C(=O)c2cccc3c(N4CCOCC4)ccc(c23)C1=O)c1cccc(Cl)c1 | 18µM* | -2% | 8.2µM* | 3%
SMILES | TDP1 cell CPT | ClpP mod | DT40 TDP1 no CPT | TDP1 block
Cc1ccc(C(O)c2ncc(-c3ccc(Cl)cc3)[nH]2)c(C)c1 (stereo not given) | ? | 0% | 16µM* | .
COC(=O)c1cc(=O)n(CCc2ccc(OC)cc2)c(=Nc2ccc(F)c(Cl)c2)s1 | ? | -2% | ? | 5%
Cc1cccnc1CCNC(=O)c1ccc(OC2CCN(Cc3ccccn3)CC2)cc1 | -8% | -1% | -17% | 5%
O=C(Nc1cccnc1)Nc1ccc(Br)cc1Cl | ? | -2% | ? | 5%
COc1ccc(C2NC(=O)C(C#N)=C(S)N2c2ccc(C)cc2)cc1OC (stereo not given) | ? | -3% | ? | 0%
CCOCCn1c(=NC(=O)c2ccc3c(c2)OCCO3)sc2cc(OCC)ccc21 | ? | 4% | 15µM* | 0%
O=C(N/N=C/C1CC=CCC1)c1cc(-c2cccnc2)nc2ccccc12 (stereo not given) | -2% | . | 3% | 4%
Cc1ccc(/C=C/C(=O)N2CCN(S(=O)(=O)c3c(C)c(C)cc(C)c3C)CC2)o1 | 23µM* | -2% | 15µM* | 6%
Cc1ccc(CN2C(=O)c3ccccc3Sc3ccc(C(=O)NC4CCCCC4)cc32)cc1 | -2% | -8% | -18% | 0%
O=C(NC(=S)Nc1cc([N+](=O)[O-])ccc1O)c1cccnc1 | 21µM* | 1% | 26µM* | 6%
C=CCN1C(=O)CSC1=Nc1ccc(O)cc1 | ? | 2% | 16µM* | 2%
Cc1ccc(-c2noc(CCCC(=O)Nc3cccnc3)n2)cc1 | ? | -2% | 21µM* | 7%
CCCCc1c(-c2ccccc2OC)ncn1Cc1ccc(Cl)cc1 | 13µM* | -6% | 12µM* | .
CC1(C)CC(=O)C2=C(C1)OC1=C(C(=O)CC(C)(C)C1)C2c1cccc([N+](=O)[O-])c1 | ? | 2% | 16µM* | .

Source: PubChem BioAssay
